Structures are written as SMILES. Activity calls are given as the source filed them.

Test [1] in a line: binders of probe aFSTL3 on microarray, primary screen, stem cell growth factor project, biochemical, small-molecule microarray, fluorescence 635/667 (AID 1064).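 Further: measures binding of the biotinylated anti-FSTL3 antibody to printed compounds.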 The settings on record: higher = more signal.
Test [2] is described as follows: binders from COS7 lysate, DM2A8 probe, primary screen, torsin A project, cell lysate, small-molecule microarray, fluorescence 635/667 (AID 1065). The settings on record: higher = more signal, COS7 lysate expressing mutant human TOR1A.
Test [3] can be described thus: binders of probe aFGF2 on microarray, primary screen, stem cell growth factor project, biochemical, small-molecule microarray, fluorescence 635/667 (AID 1067).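 Further: measures binding of biotinylated aFGF2 protein to printed compounds on slides; z-score merges feature fluorescence and signal-to-noise across triplicate slides.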 The settings on record: higher = more signal.
The nature of test [4]: binders of probe aFGF10 on microarray, primary screen, stem cell growth factor project, biochemical, small-molecule microarray, fluorescence 635/667 (AID 1071).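 Further: score merges 667 nm spot intensity and signal to noise from triplicate slides.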 The settings on record: higher = more signal.
The target in test [5] is Neurogenic locus notch homolog protein 2 (Homo sapiens) (UniProt Q04721). Put plainly: Notch2 binders on small-molecule microarrays, primary screen, biochemical, small-molecule microarray, 635 nm fluorescence, stem cell growth factors (AID 1073). The settings on record: Notch2 binding, higher = more signal.
For test [6], the target named is Pro-neuregulin-1, membrane-bound isoform (Homo sapiens) (UniProt Q02297). Put plainly: NRG1 binders on small-molecule microarrays, primary screen, psychiatric disease protein project, biochemical, small-molecule microarray, fluorescence 635/667 (AID 1075).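 Further: score combines 667 nm spot fluorescence with signal to noise.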 The settings on record: NRG1 binding, 635 nm fluorescence, higher = more signal.
The test system of test [7] is Neuregulin-1 EGF-like domain. Put plainly: binders of neuregulin-1 EGF-like domain, primary screen, biochemical, small-molecule microarray, 635 nm fluorescence (AID 1081).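 Further: binding of the protein to compounds printed on small-molecule microarray slides.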 The settings on record: small-molecule microarray binding, higher = more signal.
Test [8] is described as follows: FRG1 promoter luciferase signal modulators, primary screen, FRG1 inhibition for FSHD, cell-based, C2C12 myotubes, firefly/Renilla luciferase, luminescence (AID 1084). The settings on record: higher = more signal, called active from +8 up or from −8 down.
Test [9] in a line: binders of probe aFST on microarray, primary screen, stem cell growth factor project, biochemical, small-molecule microarray, fluorescence 635/667 (AID 1086).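 Further: score merges 667 nm fluorescence with signal-to-noise of each printed compound spot.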 The settings on record: higher = more signal.
Test [10] can be described thus: binders of probe aHhip on microarray, primary screen, stem cell growth factor project, biochemical, small-molecule microarray, fluorescence 635/667 (AID 1087).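 Further: score merges spot fluorescence at 667nm with spot signal to noise ratio.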 The settings on record: higher = more signal.

Chain of Neurogenic locus notch homolog protein 2 (Homo sapiens) (Q04721 whole entry, looked up, canonical isoform): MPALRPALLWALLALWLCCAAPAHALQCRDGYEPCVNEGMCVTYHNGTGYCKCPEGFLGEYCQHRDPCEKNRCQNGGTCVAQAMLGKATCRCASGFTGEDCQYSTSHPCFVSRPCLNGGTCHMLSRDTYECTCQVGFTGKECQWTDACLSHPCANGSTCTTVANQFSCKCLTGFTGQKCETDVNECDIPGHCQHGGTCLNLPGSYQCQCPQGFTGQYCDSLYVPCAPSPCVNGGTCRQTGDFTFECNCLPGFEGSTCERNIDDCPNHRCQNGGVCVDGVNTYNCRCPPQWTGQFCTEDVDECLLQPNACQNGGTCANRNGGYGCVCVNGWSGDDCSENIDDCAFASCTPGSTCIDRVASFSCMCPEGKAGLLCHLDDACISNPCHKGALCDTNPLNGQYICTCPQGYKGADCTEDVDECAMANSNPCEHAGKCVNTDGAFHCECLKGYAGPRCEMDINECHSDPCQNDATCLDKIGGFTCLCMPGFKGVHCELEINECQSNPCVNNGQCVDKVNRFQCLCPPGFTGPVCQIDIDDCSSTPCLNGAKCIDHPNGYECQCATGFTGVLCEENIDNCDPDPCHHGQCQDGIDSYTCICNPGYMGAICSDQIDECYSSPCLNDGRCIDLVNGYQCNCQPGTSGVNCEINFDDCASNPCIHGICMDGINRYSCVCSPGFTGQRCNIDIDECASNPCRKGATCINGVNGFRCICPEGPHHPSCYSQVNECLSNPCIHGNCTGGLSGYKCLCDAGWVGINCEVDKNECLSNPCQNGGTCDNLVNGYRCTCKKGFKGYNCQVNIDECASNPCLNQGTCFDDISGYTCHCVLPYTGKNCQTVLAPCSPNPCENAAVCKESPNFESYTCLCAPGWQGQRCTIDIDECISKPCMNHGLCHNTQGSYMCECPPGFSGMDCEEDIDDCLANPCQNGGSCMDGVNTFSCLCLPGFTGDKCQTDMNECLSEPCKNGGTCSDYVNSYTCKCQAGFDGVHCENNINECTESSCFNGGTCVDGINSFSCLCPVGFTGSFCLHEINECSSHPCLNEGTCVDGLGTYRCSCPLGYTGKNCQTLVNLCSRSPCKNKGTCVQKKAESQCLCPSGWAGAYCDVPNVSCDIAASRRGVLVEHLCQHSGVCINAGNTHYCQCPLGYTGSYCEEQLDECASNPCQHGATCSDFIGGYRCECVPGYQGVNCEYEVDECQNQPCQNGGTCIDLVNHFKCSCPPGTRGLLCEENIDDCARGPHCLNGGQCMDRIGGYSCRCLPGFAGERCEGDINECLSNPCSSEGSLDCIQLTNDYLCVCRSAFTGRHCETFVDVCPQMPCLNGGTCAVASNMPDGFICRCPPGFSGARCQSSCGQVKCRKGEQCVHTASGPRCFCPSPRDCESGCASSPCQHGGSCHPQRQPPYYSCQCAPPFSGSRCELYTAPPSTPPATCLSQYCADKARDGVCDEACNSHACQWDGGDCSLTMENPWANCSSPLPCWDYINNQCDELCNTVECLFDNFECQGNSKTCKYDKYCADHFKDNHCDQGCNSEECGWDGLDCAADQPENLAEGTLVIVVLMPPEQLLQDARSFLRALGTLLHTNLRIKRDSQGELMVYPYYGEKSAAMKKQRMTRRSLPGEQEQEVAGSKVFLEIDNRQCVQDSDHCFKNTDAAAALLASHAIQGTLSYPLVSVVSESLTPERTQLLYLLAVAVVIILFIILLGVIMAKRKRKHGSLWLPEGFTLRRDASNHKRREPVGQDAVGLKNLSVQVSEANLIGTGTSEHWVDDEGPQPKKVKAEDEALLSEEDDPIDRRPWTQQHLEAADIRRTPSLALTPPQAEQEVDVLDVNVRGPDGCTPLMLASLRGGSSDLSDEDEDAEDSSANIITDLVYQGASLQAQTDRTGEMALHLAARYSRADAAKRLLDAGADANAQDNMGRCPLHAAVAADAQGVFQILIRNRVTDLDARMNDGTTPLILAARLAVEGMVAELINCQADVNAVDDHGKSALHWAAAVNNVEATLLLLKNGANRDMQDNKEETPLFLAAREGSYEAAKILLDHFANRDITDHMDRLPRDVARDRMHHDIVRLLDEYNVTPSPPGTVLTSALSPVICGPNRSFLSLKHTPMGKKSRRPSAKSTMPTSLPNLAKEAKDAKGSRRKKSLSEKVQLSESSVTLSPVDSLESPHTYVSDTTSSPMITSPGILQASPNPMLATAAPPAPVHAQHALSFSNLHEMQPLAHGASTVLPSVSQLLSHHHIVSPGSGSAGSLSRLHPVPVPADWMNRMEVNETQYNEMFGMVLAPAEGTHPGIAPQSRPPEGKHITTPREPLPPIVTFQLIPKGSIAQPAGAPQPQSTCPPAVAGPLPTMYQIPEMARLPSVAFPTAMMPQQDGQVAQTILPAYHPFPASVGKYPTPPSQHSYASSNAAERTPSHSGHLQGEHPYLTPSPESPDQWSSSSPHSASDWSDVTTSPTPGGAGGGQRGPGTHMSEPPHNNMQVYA
Chain of Pro-neuregulin-1, membrane-bound isoform (Homo sapiens) (Q02297 whole entry, looked up, the tested form may be a part, canonical isoform): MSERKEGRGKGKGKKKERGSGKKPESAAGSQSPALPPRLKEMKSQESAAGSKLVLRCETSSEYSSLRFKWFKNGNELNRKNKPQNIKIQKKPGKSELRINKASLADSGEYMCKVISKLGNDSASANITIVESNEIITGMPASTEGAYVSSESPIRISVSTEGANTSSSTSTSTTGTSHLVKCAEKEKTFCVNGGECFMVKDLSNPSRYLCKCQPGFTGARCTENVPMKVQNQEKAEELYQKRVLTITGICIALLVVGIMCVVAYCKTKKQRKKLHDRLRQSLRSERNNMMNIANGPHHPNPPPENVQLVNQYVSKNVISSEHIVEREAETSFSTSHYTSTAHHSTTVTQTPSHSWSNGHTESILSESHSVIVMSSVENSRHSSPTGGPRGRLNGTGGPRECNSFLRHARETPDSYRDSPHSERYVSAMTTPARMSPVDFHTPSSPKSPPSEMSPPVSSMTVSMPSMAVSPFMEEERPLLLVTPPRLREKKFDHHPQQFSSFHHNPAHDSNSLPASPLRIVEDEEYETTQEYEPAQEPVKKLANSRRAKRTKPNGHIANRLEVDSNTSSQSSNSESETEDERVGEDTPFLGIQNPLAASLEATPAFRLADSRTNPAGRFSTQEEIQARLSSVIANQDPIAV

Consider `CN(C)C(=O)[C@]1(CCC(=O)OC(C)(C)C)N=C(c2ccc(OCCCO)cc2)O[C@@H]1c1ccccc1CN=[N+]=[N-]`, for which the composite z-score in test [1] was 0.292; in test [2], 1.28; in test [3], 0.485; in [4], 0.488; in test [5], 0.934; in test [6], 1.89. In addition, the composite z-score in [7] was 1.15; in test [9] it was 1.34; in test [10] it was -0.476. In addition, the z-score in test [8] is 3.58 (inactive).
For `CCCNC(=O)[C@@]1(Sc2ccc(C)cc2)CC(=O)N(C2Cc3ccccc3C2)[C@@H]1c1ccc(CO)cc1I`, the composite z-score in [1] is 0.427; in test [2], 0.31; in [3], -0.103; in test [4], 0.0119; in test [5], -0.445; in [6] it was 0.917. Also, the composite z-score in test [7] is 1.01; in test [9] it was -0.227; in test [10], 0.0505. In addition, the z-score in test [8] is -0.653 (inactive).
Take `COC(=O)c1c(CC[C@@H](CO)NC(=O)N[C@@H](C)Cn2cc(-c3ccccn3)nn2)oc(C(C)=O)c1C(=O)OC`: the composite z-score in test [1] is -0.291; in test [2], 0.334; in test [3], -0.076; in test [4] it was 0.384; in test [5] it was -0.127; in [6] it was 1.66. The composite z-score in test [7] is 1.29; in test [9] it was -0.205; in test [10] it was -0.0237. Also, in test [8], the z-score was 0.224 (inactive).
`C=CC[C@H](OC(=O)Nc1ccc(SC)cc1)c1ccc(O)c2ccccc12`: the composite z-score amounted to 0.0792 in test [1]; 0.104 in [2]; 0.0536 in test [3]; 0.254 in test [4]; 1.3 in test [5]; 1.75 in [6]. In addition, the composite z-score in test [7] is 1.33; in test [9] it was 0.385; in [10] it was 0.176. Further, the z-score in [8] was 7.23 (inactive).
With `[N-]=[N+]=Nc1ccccc1C[C@]1(C(=O)NCC(O)CO)COC(c2ccc(OCCCO)cc2)=N1` (stereo not given in full), the composite z-score was 0.502 in [1]; 0.475 in test [2]; 0.0154 in test [3]; 0.859 in test [4]; -0.33 in test [5]; 1.43 in test [6]. In addition, the composite z-score in test [7] is 1.14; in test [9], 0.255; in test [10], -0.0994. Also, the z-score in test [8] is 2.1 (inactive).
`COc1cc2c(cc1O)C(c1cccs1)N(Cc1cc3c(cc1Br)OCO3)CC2` (stereo not given): the composite z-score in [1] is -0.0508; in [2], 0.58; in [3], 0.0797; in test [4] it was 1.3; in [5], 1.56; in [6], 2.08. Moreover, the composite z-score in [7] is 1.45; in [9] it was 1.23; in test [10] it was 0.0881. For the same compound, in test [8], the z-score is 0.364 (inactive).
For `CC(C)[Si]1(C(C)C)OCc2cc(-c3ccc(-c4ccc(Cl)c(Cl)c4)o3)nc(-c3ccccc3)c21`, the composite z-score in test [1] was 0.695; in test [2] it was -0.464; in [3], -0.147; in test [4] it was -0.818; in [5] it was -1.65; in test [6], 0.314. Also, the composite z-score was -0.914 in test [7], -0.774 in [9] and -0.134 in test [10]. Also, the z-score in test [8] is -0.358 (inactive).
`CC1CC/C=C\[C@H]2OC34C=CCN(C(C)(C)C)C(=O)[C@H]3N(CCCCCO)C(=O)[C@@H]4C2C(=O)O1` (stereo not given in full): the composite z-score was -0.108 in test [1]; -0.688 in test [2]; -0.172 in test [3]; -0.817 in test [4]; -1.57 in test [5]; 0.299 in test [6]. In addition, the composite z-score was 0.479 in test [7], -0.581 in test [9] and -0.261 in test [10]. Further, the z-score in test [8] is -0.0661 (inactive).
As for `O=C(NCCN1CCOCC1)[C@@H]1c2ccccc2C(=O)N(Cc2ccccc2Cl)[C@H]1c1ccc(CO)cc1`, the composite z-score in test [1] was -0.138; in test [2], -0.483; in test [3], -0.15; in [4], -0.758; in [5], -0.922; in test [6] it was 0.923. Also, the composite z-score was 1.32 in [7], 0.263 in test [9] and -0.391 in test [10]. In addition, the z-score in test [8] is -2.41 (inactive).
For `NC(=O)NCC#Cc1ccc2c(c1)[C@]1(C(=O)N2)[C@H](c2ccccc2OCCO)N2[C@H](c3ccccc3)[C@H](c3ccccc3)OC(=O)[C@H]2[C@@H]1C(=O)O`, the composite z-score in test [1] was 0.129; in test [2] it was 0.443; in test [3], -0.0383; in test [4], -0.0167; in test [5], -0.243; in test [6] it was 1.11. Besides, the values for the composite z-score in test [7], in [9] and in test [10] were -0.0034, -0.362 and -0.438, respectively. The z-score in test [8] is 0.233 (inactive).
On to `CCOC(=O)[C@@H]1CCCCN1C(=O)C(=O)OC`, for which the composite z-score in test [1] was 0.0188; in test [2] it was 0.188; in test [3] it was -0.0593; in test [4], 0.453; in [5], 0.0842; in [6], -0.0734. Also, the composite z-score was 0.33 in test [7], 0.115 in [9] and -0.342 in test [10]. Moreover, in test [8], the z-score was 0.148 (inactive).
As for `C=CC[C@@]1(C(=O)NCCCOC)N=C(c2ccc(OCCCO)cc2)O[C@@H]1c1ccccc1N=[N+]=[N-]`, the composite z-score in [1] amounted to 0.165; in test [2], 0.252; in test [3], 0.0442; in test [4] it was 0.469; in [5], 0.798; in [6], 1.67. Further, the composite z-score is 1.21 in test [7], 1.06 in test [9] and -0.0645 in [10]. In addition, in test [8], the z-score is 2.26 (inactive).
Regarding `COCCOC(=O)N1C(=O)[C@@]2(c3cc(C#CCCO)ccc31)[C@H](C(=O)Nc1nc3ccccc3s1)[C@H]1C(=O)O[C@H](c3ccccc3)[C@H](c3ccccc3)N1[C@@H]2c1ccc(O)cc1`, the composite z-score in test [1] was -0.223; in test [2], 0.9; in [3], -0.0403; in test [4], 0.83; in test [5] it was 1.53; in test [6], 1.07. In addition, the composite z-score was determined as 0.72 in test [7], 0.346 in test [9] and 0.0505 in [10]. For the same compound, the z-score in test [8] was -0.948 (inactive).
For `COc1cccc(C)c1NC(=O)O[C@H]1[C@H](OC(=O)Nc2ccccc2-c2ccccc2)[C@H](OC(=O)Nc2ccccc2-c2ccccc2)[C@@H](OC)O[C@@H]1CO`, the composite z-score in [1] is -0.205; in test [2], 0.0513; in test [3] it was 0.137; in test [4], 0.542; in [5], 1.46; in [6], 1.46. Also, the figures for the composite z-score in [7], in [9] and in test [10] were 1.14, 1.48 and -0.219, respectively. Moreover, the z-score in test [8] was 0.379 (inactive).

The record behind these values is PubChem BioAssay.
